# Screens: PubChem BioAssay, several laboratories
# TNFa cytotox – cytotoxicity in TNFa-stimulated HUVEC, primary screen, cytotoxicity control for VCAM1 expression modulator project, imaging, Hoechst nuclei count. 93,000 tested, 0.17% active. HUVEC TNFalpha-stimulated, Hoechst cell count. cell count reduction, % at 2 µM;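 active = cell count reduction exceeding the screen mean by over 5 SD, scaled to untreated wells per plate, cut at about 78% in these data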;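 note: cells counted after 24 h of TNF alpha exposure following the 1 h pretreatment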
# IL1B NFkB pot – enhancers of NFkB p65 translocation in HUVEC – imaging, IL-1B stimulus, high-content imaging, primary screen. HUVEC IL-1B NFkB p65 nuclear translocation imaging. activation, % at 2 µM. 94,000 tested, 0.3% active. AID 819, 2007;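 active = activation above 40%, about the mean plus 3 SD, also judged a hit on visual image review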;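 note: percent activation is computed from the nuclear over cytoplasmic p65 intensity ratio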
# Phagocyt inh – inhibitors of macrophage phagocytosis, primary screen, imaging, J774A.1 cells, IgG beads. J774A.1 macrophage IgG-bead phagocytosis. 110,000 tested, 0.07% active. inhibition, % at 5 µM;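 active = inhibition above the mean of the plate negative controls plus 5 SD, cut at about 13% in these data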;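 note: phagocytic index as fraction of beads internalized from green versus red external bead signal; plate controls were DMSO negative control for no effect and cytochalasin-D positive control for full effect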
# IL1B cytotox – cytotoxicity in IL-1B stimulated HUVEC, primary screen, cytotoxicity control for IL-1B NFkB translocation project, imaging, Hoechst nuclear count, IL-1B stimulus. 94,000 tested, 0.41% active. cell count reduction, % at 2 µM. HUVEC cell count loss. AID 845, 2007;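 active = cell count reduction more than 3 SD above the screen-wide mean, cut at about 70% in these data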;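 note: normalized per plate to untreated control cells as the no-loss baseline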
# NFkB transloc inh – inhibitors of IL-1B driven NFkB p65 nuclear import, primary screen, imaging, HUVEC, IL-1B stimulus, high-content imaging. HUVEC IL-1B NFkB p65 nuclear translocation imaging. 94,000 tested, 0.43% active. inhibition, % at 2 µM;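 active = inhibition above about 30% together with a positive call from visual inspection of the well image, limit read from the data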;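 note: nuclear over cytoplasmic p65 intensity ratio measured by imaging; 0% = IL-1B stimulated DMSO wells and 100% = unstimulated DMSO wells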
# * marks the source's active call; other numbers are inactive results; · = no result shown; [ ] = dose if it differs, or a comment. Sampled rows, rich in hits. Any-hit rate of the full collection: about 0.93%.
SMILES,TNFa cytotox,IL1B NFkB pot,Phagocyt inh,IL1B cytotox,NFkB transloc inh
CC1CCN(C(=O)CSc2nnc(CNc3ccc(F)cc3)n2Cc2ccco2)CC1,-6.3,-31.9,-1.5,84.5*,31.9*
Cc1cccc(-n2c(CCc3ccccc3)nnc2SCC(=O)c2ccccc2)c1,·,·,0.4,·,·
CCOC(=O)NC(NC(=S)Nc1ccc(OCC)cc1)C(Cl)(Cl)Cl (stereo not given),·,·,28.7*[artifact],·,·
Cc1noc(C)c1S(=O)(=O)N1CCN(C(c2ccccc2)c2ccc(Cl)cc2)CC1 (stereo not given),86.2*,-1.8,-0.1,-52.9,1.8
CCn1c(C)cs/c1=N\C(=S)Nc1ccccc1C,·,·,-10.2,·,·
COc1ccc2nc(SCC(=O)N3CC(=O)Nc4ccccc43)c(C#N)cc2c1,-12.9,-7.0,0.2,11.8,7.0
Cc1cc(NC(=O)CC(C)(C)C)nc2c1c(=O)oc1ccccc12,10.6,-23.9,·,-10.7,23.9
COc1ccc(S(=O)(=O)N2CCCC(C(=O)O)C2)cc1 (stereo not given),51.2,-34.3,·,33.3,34.3*
C/C(N)=C(/C#N)C(=O)COC(=O)c1ccc(C)c(S(=O)(=O)N2CCCCC2)c1,3.0,42.3*,0.1,0.3,-42.3
COc1ccccc1OCC(=O)NCCNC(=O)COc1ccccc1OC,-29.5,2.9,-2.6,-1.3,-2.9
CCOC(=O)C1=C(Cc2ccc(F)cc2)C(=O)c2ccccc2C1=O,6.7,58.7*,0.2,0.6,-58.7
O=C(Cn1nc(Cc2ccncc2)c2ccccc2c1=O)N1CCc2ccccc2C1,2.3,72.1*,-0.6,3.6,-72.1
COc1ccc(S(=O)(=O)N2CCCC(C(=O)NC3CCCCC3)C2)cc1 (stereo not given),·,1.6,-1.3,2.5,-1.6
O=C(CNS(=O)(=O)c1c(Cl)cccc1Cl)OCC(=O)N1CCN(c2ccccc2)CC1,·,·,-3.6,·,·
CCc1cccc(C)c1NC(=S)NCC(c1cccnc1)N1CCOCC1 (stereo not given),·,·,-4.8,·,·
CCOC(=O)c1cc(C)n(Cc2ccc(OCC)c(OC)c2)c1C,-3.0,18.9,-1.0,-5.3,-18.9
O=C(OCc1ccc(Cl)cc1Cl)c1ccncc1,7.0,126.3*,0.1,-24.3,-126.3
COC(=O)c1cc(COc2ccc3oc(C)c(C(=O)OC(C)C)c3c2)c(C)o1,-16.3,6.4,0.9,-24.5,-6.4
CCCc1cc2c(c(NC(C)=O)n1)c(=O)oc1ccccc12,·,-19.3,·,78.4*,19.3
Cc1ccc(C2(c3ccc(C)cc3)CC2C(=O)Nc2ccc([N+](=O)[O-])cc2O)cc1 (stereo not given),-17.1,·,0.0,·,·
CCCNc1nc2c(c(=O)n(C)c(=O)n2C)n1CCc1ccccc1,-25.2,-99.9,3.7,-31.4,99.9*
O=C(COC(=O)c1ccccc1C(=O)c1ccc(Cl)c([N+](=O)[O-])c1)NC1CCCCCC1,28.5,-83.4,2.4,47.2,83.4*
Cn1c(COc2ccc3ccccc3c2)nnc1SCC(=O)OC1CCCCC1,-10.9,41.1*,·,50.9,-41.1
COc1ccc(NC(=O)C2CCCN2S(=O)(=O)c2ccc(F)cc2)cc1 (stereo not given),-17.3,24.8,-0.4,-12.0,-24.8
CS(=O)(=O)N1CCN(c2c(Cl)cccc2[N+](=O)[O-])CC1,-23.6,3.0,·,16.7,-3.0
SMILES,TNFa cytotox,IL1B NFkB pot,Phagocyt inh,IL1B cytotox,NFkB transloc inh
Cc1onc(-c2c(F)cccc2Cl)c1C(=O)NCC1COc2ccccc2O1 (stereo not given),0.0,-13.4,16.2*[artifact],-4.1,13.4
CCn1nc(C)c(/C=N/NC(=O)Cn2nc(C)cc2C)c1C,·,·,10.6,·,·
O=C(COC(=O)c1ccncc1)Nc1cc(Cl)ccc1Cl,-38.7,18.8,-1.7,-9.9,-18.8
O=C(NC1CC1)c1c[nH]c2ccc(S(=O)(=O)Nc3cccc(C(F)(F)F)c3)cc2c1=O,-4.9,2.5,·,90.9*,-2.5
Cn1c(COc2ccc3ccccc3c2)nnc1SCC(N)=O,-1.7,-9.4,-0.7,-8.8,9.4
Cc1ccc(NS(=O)(=O)c2ccc(NC(=O)c3cccc(NC(=O)C(C)C)c3)cc2)cc1,37.4,-5.0,0.6,-8.0,5.0
c1ccc(Cc2nnc3sc(-c4cccnc4)nn23)cc1,-10.3,12.2,0.4,91.3*,-12.2
CCCCOCCCNC(=O)c1ccc([N+](=O)[O-])c(C)c1,·,·,-1.6,·,·
COc1cc(-c2nnc(SCC(=O)c3ccc(C)cc3)o2)cc(OC)c1OC,-8.3,-41.8,-0.6,24.9,41.8*
COc1ccc(C2C(C(C)=O)=C(C)N=c3s/c(=C\c4ccc5c(c4)OCO5)c(=O)n32)c(OC)c1 (stereo not given),-5.4,12.6,·,94.4*,-12.6
Cn1c(NC(=O)c2ccc(S(=O)(=O)N3CCOCC3)cc2)cc(=O)n(C)c1=O,·,·,3.1,·,·
O=C(CS(=O)(=O)c1ccccc1)N1CCCCCC1,-11.8,6.7,-0.8,-7.4,-6.7
CC1CCN(c2c(NCc3ccc(C(=O)N4CCc5ccccc54)cc3)c(=O)c2=O)CC1,-20.7,117.7*,·,-3.4,-117.7
C=CCn1c(Cc2csc(N)n2)nnc1SCC(=O)Nc1ccccc1C(F)(F)F,-16.3,11.3,·,-10.8,-11.3
CCOc1ccc(OCC)c(NC(=O)c2ccc(CNc3c(N4CCOCC4)c(=O)c3=O)cc2)c1,-3.1,69.8*,-1.0,-2.7,-69.8
O=C1C=C(NCc2ccco2)CC(c2ccc(Cl)cc2)C1 (stereo not given),-34.7,-12.2,-1.1,86.3*,12.2
CC12Cc3ccc4ccccc4c3C=C1C[N+](C)(C)C2 (stereo not given),3.2,-49.3,0.5,-3.3,49.3*
O=C(CNc1cccc(C(F)(F)F)c1)N/N=C/C1CCCCC1,·,·,-8.0,·,·
O=C1C=C(Nc2ccc(Cl)cc2)CC(c2ccc(Cl)cc2)C1 (stereo not given),-0.3,1.5,·,-5.8,-1.5
COC(=O)c1ccc2c(=O)n(CCCCCC(=O)NCc3ccc4c(c3)OCO4)c(=O)[nH]c2c1,-33.3,-24.7,3.1,89.8*,24.7
CCCCC(=O)Nc1sc2c(c1C(=O)OCC)CCC(C=O)=C2Cl,30.3,-88.4,-0.5,59.6,88.4*
COc1ccc(C2CC(=O)C=C(NCCC(C)C)C2)cc1 (stereo not given),-47.0,51.7*,·,-8.9,-51.7
CCCn1cnc2c(sc3nc4c(cc32)CSC(C)(C)C4)c1=O,85.9*,0.9,-0.7,2.3,-0.9
O=C(CN1CCCCC1)N1CCCc2ccccc21,8.6,13.2,-0.1,9.5,-13.2
COc1ccc(OC)c(/C=N/NC(=O)Cc2nc3ccccc3[nH]2)c1,·,·,-3.6,·,·
CCCCNC(=S)NNC(=O)c1ccc(Br)o1,·,·,-2.0,·,·
O=C(NCc1ccccc1)c1cnsn1,-21.0,14.8,0.8,89.3*,-14.8
O=C(OC1CCN(c2ncc(C(F)(F)F)cc2Cl)CC1)c1cccc(C(F)(F)F)c1,8.7,-1.1,-2.3,53.5,1.1
O=C(CN1CCCCCC1)N1c2ccccc2C=Cc2ccccc21,-14.4,-31.4,-0.9,2.9,31.4*
